# Measurements as given in PubChem BioAssay.
# Activity calls are given as the source filed them. Unless noted, no rule for the calls is given here.
# Legend:
# [1] = glutamate transport activators, MN-1 cells, MN-1 cell line (AID 1612); conditions: MN-1 motor neuron cells, stronger effect = higher value;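 also: tested at 1 µM final; 0% = mean of DMSO vehicle wells on each plate; positive means more glutamate uptake than control and negative means less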
# [2] = 75Q-TubH aggregate inhibition, S. cerevisiae, yeast (AID 1616); conditions: S. cerevisiae 75Q-TubH polyglutamine aggregation suppression; stronger effect = higher value
# [3] = GFP-Q80 aggregate reduction, neuronal-like cells, cell-based, NGF-treated PC12, GFPQ80 (AID 1614); conditions: PC12 NGF-treated GFP-polyQ80 inclusion reduction;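 also: lower means fewer inclusions and 0 means no inclusions at all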
# [4] = compounds altering HSF1 focus formation in cells – imaging, Selleck Cancer Library (AID 1347162; in the data active = plate-normalised HSF1 focus index below about 0.46); conditions: human cells, HSF1 nuclear foci imaging, at 10 µM; SSMD: measured here: HSF1 foci SSMD mean; cell count: measured here: cell number; plate-normalised HSF1 focus index: stronger effect = lower value
# [5] = chitosan synthesis blockers in C. neoformans – flow cytometry, Cibacron Brilliant Red staining (AID 1347148); conditions: Cryptococcus neoformans chitosan, stronger effect = lower value; at 10 µM unless noted;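 also: compound exposure lasted three days at 37 degrees C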
smiles,measurement,setting,value
NC(Cc1cc(I)c(Oc2ccc(O)c(I)c2)c(I)c1)C(=O)O (centres undefined),glutamate uptake change,[1],-8.22%
same,aggregation suppression score,[2],0.825
CN1CCC[C@H]1c1cccnc1,glutamate uptake change,[1],15.4%
same,inclusion score,[3],2
same,aggregation suppression score,[2],1.26
Nc1nc(Cl)nc2c1ncn2[C@H]1C[C@H](O)[C@@H](CO)O1,SSMD,[4],-4.5
same,cell count,[4],6930
same,plate-normalised HSF1 focus index,[4],0.776 (inactive)
CN1C2CCC1CC(OC(c1ccccc1)c1ccccc1)C2 (centres undefined),glutamate uptake change,[1],-4.45%
same,aggregation suppression score,[2],1.04
O=c1[nH]c2ccccc2c2ccccc12,fold fluorescence,[5],3.09 [at 256.1 µM] (inactive)
CN(C)CC/C=C1/c2ccccc2COc2ccccc21,glutamate uptake change,[1],2.11%
same,inclusion score,[3],2
same,aggregation suppression score,[2],1.19
